The source of these data is PubChem BioAssay (NCATS).

Assay [1] deals with Rap guanine nucleotide exchange factor 3 (Homo sapiens) (UniProt O95398). Briefly: Confirmatory qHTS for agonist of cAMP-regulated guanine nucleotide exchange factor 3 (EPAC1) (AID 1645881).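 Also: EPAC1 catalysed release of BODIPY-GDP from Rap1B seen as fluorescence loss; 100% = effect of cAMP agonist control; nearly all actives have a fitted effect of over 75% in size.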 For orientation: qHTS replaces the single test concentration by a dilution series.
Chain of Rap guanine nucleotide exchange factor 3 (Homo sapiens) (O95398 whole entry, looked up): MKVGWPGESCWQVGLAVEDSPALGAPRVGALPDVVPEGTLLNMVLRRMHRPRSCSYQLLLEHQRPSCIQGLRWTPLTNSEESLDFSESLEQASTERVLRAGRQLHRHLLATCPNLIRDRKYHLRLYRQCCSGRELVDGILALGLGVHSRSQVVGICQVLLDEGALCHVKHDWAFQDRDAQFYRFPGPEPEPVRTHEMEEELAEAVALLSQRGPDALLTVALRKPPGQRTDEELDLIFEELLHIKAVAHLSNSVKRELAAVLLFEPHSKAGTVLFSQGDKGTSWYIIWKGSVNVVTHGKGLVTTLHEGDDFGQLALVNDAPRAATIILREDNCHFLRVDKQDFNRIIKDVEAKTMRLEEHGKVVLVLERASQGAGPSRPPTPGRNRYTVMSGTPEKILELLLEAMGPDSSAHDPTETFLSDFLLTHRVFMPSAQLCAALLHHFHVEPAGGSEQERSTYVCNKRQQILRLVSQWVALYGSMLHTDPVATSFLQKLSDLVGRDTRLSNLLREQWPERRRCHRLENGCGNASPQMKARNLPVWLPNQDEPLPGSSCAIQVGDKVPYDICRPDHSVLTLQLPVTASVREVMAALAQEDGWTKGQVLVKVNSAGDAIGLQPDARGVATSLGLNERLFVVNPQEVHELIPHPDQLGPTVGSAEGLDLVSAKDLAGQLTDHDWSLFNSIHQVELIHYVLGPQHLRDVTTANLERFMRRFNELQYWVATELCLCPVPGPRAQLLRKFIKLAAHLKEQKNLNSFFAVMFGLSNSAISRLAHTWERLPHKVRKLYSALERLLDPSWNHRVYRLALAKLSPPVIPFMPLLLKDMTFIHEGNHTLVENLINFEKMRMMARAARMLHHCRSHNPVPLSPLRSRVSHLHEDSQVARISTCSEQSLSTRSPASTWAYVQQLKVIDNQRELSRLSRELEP
The target is the same in assay [2]. Put plainly: Counterscreen qHTS for antagonist of cAMP-regulated guanine nucleotide exchange factor 3 (EPAC1) (AID 1645888).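 Also: fluorescence loss as bound BODIPY-GDP is released from Rap1B; % of control where 0% means no effect.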 In short, it runs like this: (§1)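 Rap1B–BODIPY-GDP (250 nM) with 50 uM GDP; compounds pin-transferred to 9.74 nM–152 uM final (activator) or from 7.32 nM upwards (inhibitor). Fluorescence Ex/Em 480/540 nm read at 5 and 30 min, then after adding cAMP or buffer, at room temperature.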

The target is the same in assay [3]. Briefly: Counterscreen qHTS for agonist of cAMP-regulated guanine nucleotide exchange factor 3 (EPAC1) (AID 1645889). Also: % of control where 0% means no effect; nearly all actives have a fitted effect of over 40% in size. In short, it runs like this:
as §1
A general note: Counterscreens check selectivity or assay interference.

In assay [4] the target is Rap guanine nucleotide exchange factor 4 (Homo sapiens) (UniProt Q8WZA2). Put plainly: Confirmatory qHTS for agonist of cAMP-regulated guanine nucleotide exchange factor 4 (EPAC2) (AID 1645884). Also: nearly all actives have a fitted effect of over 65% in size. Also: potency is read from the fitted curve at half-maximal effect. As to activation: % is scaled to controls: 0 for no effect and ±100 for the full control effect.
Chain of Rap guanine nucleotide exchange factor 4 (Homo sapiens) (Q8WZA2 whole entry, looked up): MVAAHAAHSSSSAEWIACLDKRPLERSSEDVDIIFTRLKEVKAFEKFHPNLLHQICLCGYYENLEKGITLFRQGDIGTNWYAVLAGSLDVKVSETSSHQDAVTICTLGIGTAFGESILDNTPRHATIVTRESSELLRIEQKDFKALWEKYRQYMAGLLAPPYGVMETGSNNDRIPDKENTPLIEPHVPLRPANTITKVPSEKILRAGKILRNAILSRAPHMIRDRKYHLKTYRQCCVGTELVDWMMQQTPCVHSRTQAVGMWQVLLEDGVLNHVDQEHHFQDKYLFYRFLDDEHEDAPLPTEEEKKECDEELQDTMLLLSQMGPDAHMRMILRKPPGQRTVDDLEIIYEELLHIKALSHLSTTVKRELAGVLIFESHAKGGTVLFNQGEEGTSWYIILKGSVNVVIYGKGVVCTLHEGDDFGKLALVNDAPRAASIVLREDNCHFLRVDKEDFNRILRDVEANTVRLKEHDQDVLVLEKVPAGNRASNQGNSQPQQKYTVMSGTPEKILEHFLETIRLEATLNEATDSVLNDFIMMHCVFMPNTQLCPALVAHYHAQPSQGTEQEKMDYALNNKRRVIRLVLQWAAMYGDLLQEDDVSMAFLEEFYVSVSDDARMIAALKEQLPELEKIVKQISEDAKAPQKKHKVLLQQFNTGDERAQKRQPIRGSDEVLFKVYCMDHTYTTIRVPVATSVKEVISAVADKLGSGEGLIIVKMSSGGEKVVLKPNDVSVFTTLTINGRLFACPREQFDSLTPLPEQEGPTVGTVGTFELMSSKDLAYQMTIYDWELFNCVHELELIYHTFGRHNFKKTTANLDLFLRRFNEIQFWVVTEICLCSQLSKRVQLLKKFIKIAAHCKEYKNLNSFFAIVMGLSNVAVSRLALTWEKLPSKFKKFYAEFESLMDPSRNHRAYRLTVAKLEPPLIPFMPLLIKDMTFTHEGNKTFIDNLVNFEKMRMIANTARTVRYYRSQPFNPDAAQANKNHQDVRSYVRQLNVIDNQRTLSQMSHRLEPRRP
The target is the same in assay [5]. Put plainly: Confirmatory qHTS for antagonist of cAMP-regulated guanine nucleotide exchange factor 4 (EPAC2) (AID 1645885). Also: nearly all actives have a fitted effect of over 25% in size. As to activity change, negative = inhibition: % is scaled to controls: 0 for no effect and ±100 for the full control effect.

Results filed as inconclusive are left out. Unmarked numbers belong to inactive results. Activity calls are given as the source filed them. Calls follow the shape of the dose curve; as a rule, active = well fitted curve in the direction sought with a large enough effect; inconclusive = small, poorly fitted or top-dose-only effect, or another doubt; inactive = no such curve, though single readings can be large; an effect the other way counts as inactive or inconclusive.

In the case of `CCOC(=O)C1=C(c2ccccc2)c2ccccc2OC1C(=O)OCC` (stereo unspecified), the Potency result in assay [1] was “inactive”. Further, the activity change, negative = inhibition in assay [2] is -22.2% [at 30.8 µM]. In assay [3], the activation was 24.5% [at 30.8 µM].
For `CCC(CC)C(=O)Nc1nc(-c2ccc3c(c2)CCN3C(=O)C2CC2)c(C)s1` the same measures were “inactive”, -24% [at 30.8 µM] and 26.5% [at 30.8 µM].
On to `O=C(O)c1cccc(Cn2c(Cl)c(/C=N/NC(=O)c3cc4ccccc4cc3O)sc2=O)c1`, for which the Potency entry in assay [1] and in assay [2] was “inactive” throughout.
Consider `COC(=O)c1ccc2nc(-c3cccc(Cl)c3)c(Cc3ccccc3)n2c1`, for which the Potency entry in assay [1] was “inactive”. In assay [2], the activity change, negative = inhibition was -21.2% [at 30.8 µM]. Also, the activation in assay [3] is 15.5% [at 30.8 µM].
`O=C(Nc1ccc(F)cc1)c1cccc(N2C(=O)C3C4C=CC(C5CC45)C3C2=O)c1` (stereo unspecified): the Potency result in assay [1] and in assay [2] was “inactive” each time.
For `Cc1ccc(N(Cc2ccc([N+](=O)[O-])cc2)C(=O)c2ccco2)cc1C`, the Potency entry in assay [1], in assay [2] and in assay [3] was “inactive” each time.
On to `O=C(COc1ccc(F)cc1Br)NCC1COc2ccccc2O1` (stereo unspecified), for which the Potency entry in assay [1], in assay [2] and in assay [3] was “inactive” throughout.
For `Cc1ccccc1C1CC(=O)c2ccccc2C1C` (stereo unspecified), the Potency entry in assay [1], in assay [2] and in assay [3] was “inactive” throughout.
For the compound `CCOc1ccc(C2C3=C(CCCC3=O)Nc3ccc4ncccc4c32)cc1` (stereo unspecified), the Potency entry in assay [1] is “inactive”. For the same compound, the activity change, negative = inhibition in assay [2] was -12.5% [at 30.8 µM].
As for `CCC(=O)N(CCC(c1ccc(C)cc1)c1ccco1)Cc1ccco1` (stereo unspecified), the Potency result in assay [1] is “inactive”. The activity change, negative = inhibition in assay [2] is -11.4% [at 30.8 µM]. In addition, the activation in assay [3] is 19.5% [at 30.8 µM].
With `COc1ccc(C(=O)c2oc3ccc(OC)cc3c2N)cc1`, the Potency entry in assay [1], in assay [2] and in assay [3] was “inactive” in each case.
`CC(=O)N(CCC(Cc1ccccc1)c1ccco1)Cc1ccco1` (stereo unspecified): the Potency result in assay [1] was “inactive”. The activity change, negative = inhibition in assay [2] was -6.33% [at 30.8 µM]. Besides, in assay [3], the activation was 32.1% [at 30.8 µM].
As to `Cn1ccc2c(-c3ccc(C(C)(C)C)cc3)cc3c(c21)C1CCC3O1` (stereo unspecified), the Potency entry in assay [1], in assay [2] and in assay [3] was “inactive” each time.
For the compound `COC(=O)c1ccc2nc(-c3ccc(C)cc3)c(Cc3ccsc3)n2c1`, the Potency result in assay [1] was “inactive”. For the same compound, the activity change, negative = inhibition in assay [2] is 1.91% [at 30.8 µM]. Besides, in assay [3], the activation was 9.45% [at 30.8 µM].
For `CCOC(=O)C1=C(C)N(C)C(C)=C(C(=O)OCC)C1c1ccc(Cl)cc1`, the Potency result in assay [1], in assay [2] and in assay [3] was “inactive” each time.
Turning to `CCCC(C(=O)Nc1ccc(S(=O)(=O)Nc2nccs2)cc1)c1ccccc1` (stereo unspecified), in assay [1], the Potency entry is “inactive”. In assay [2], the activity change, negative = inhibition is -24.2% [at 30.8 µM]. The activation in assay [3] was 8.61% [at 30.8 µM].
In the case of `CC(=O)NC(c1cccc(F)c1)c1nc(/C=C/c2ccccc2)cs1` (stereo unspecified), the Potency result in assay [1] and in assay [2] was “inactive” in each case.
For the compound `Cc1ccc(S(=O)(=O)CC(=O)c2cc3cccc(C)c3oc2=O)cc1`, the Potency entry in assay [1], in assay [2] and in assay [3] was “inactive” in each case.
As to `CC(=O)N(CCC(c1ccco1)C(C)C)Cc1ccc(OC(C)C)cc1` (stereo unspecified), the Potency result in assay [1] and in assay [3] was “inactive” throughout.
On to `CCOc1ccc(N(Cc2ccc(OC)cc2)C(=O)c2ccco2)cc1`, for which the Potency entry in assay [1] and in assay [3] was “inactive” in each case.
In the case of `CCC(=O)N(CCC(c1ccco1)C(C)C)Cc1ccccc1` (stereo unspecified), the Potency entry in assay [1] and in assay [3] was “inactive” each time.
For the compound `Oc1ccc(NCc2cccc(OCc3ccc(F)cc3)c2)cc1`, in assay [4], the activation is 10.4% [at 17.1 µM, percent relative to cAMP agonist control]. Further, the Potency entry in assay [5] was “inactive”. Moreover, the activity change, negative = inhibition in assay [2] was -11.4% [at 30.8 µM].
In the case of `Cc1cc(=O)n(Cc2ccccc2)c2c1c(C)nn2C`, the Potency entry in assay [4], in assay [5] and in assay [2] was “inactive” in each case.
Turning to `O=C(O)c1ccc(N/N=C/c2ccc(-c3ccc(Cl)cc3Cl)o2)cc1`, the Potency result in assay [4], in assay [5] and in assay [2] was “inactive” throughout.
As to `C/C(=N\O)C(=O)OC1CC(C)CCC1C(C)C` (stereo unspecified), the Potency result in assay [1] and in assay [3] was “inactive” each time.
With `COc1ccc(OC)c(C2=CC(=O)C[C@H](c3ccc4c(c3)OCO4)C2)c1`, the activation in assay [4] was 11.2% [at 17.1 µM, percent relative to cAMP agonist control]. In addition, in assay [5], the Potency result was “inactive”. Besides, the activity change, negative = inhibition in assay [2] is -6.17% [at 30.8 µM].
As for `O=C1N(Cc2ccccc2Cl)c2ccccc2C1(O)c1c[nH]c2ccccc12` (stereo unspecified), the Potency result in assay [4], in assay [5] and in assay [2] was “inactive” in each case.
As for `Cc1ccc(NS(=O)(=O)c2cccc3cccnc23)c(Cl)c1`, the Potency result in assay [4], in assay [5] and in assay [2] was “inactive” in each case.
With `Cc1ccc(C(=O)N(Cc2ccco2)Cc2sccc2C)cc1`, the Potency result in assay [4], in assay [5] and in assay [2] was “inactive” throughout.
Consider `Cc1nc2c3cc(F)ccc3n(Cc3ccccc3F)c2s1`, for which the activation in assay [4] was 1.97% [at 17.1 µM, percent relative to cAMP agonist control]. For the same compound, in assay [5], the Potency entry is “inactive”. Besides, the activity change, negative = inhibition in assay [2] was -7.48% [at 30.8 µM].
With `COc1ccc2cc(-c3nc(Cl)c4c5c(sc4n3)CCCC5)c(=O)oc2c1`, the Potency entry in assay [4], in assay [5] and in assay [2] was “inactive” in each case.
As for `COc1ccc(CN(Cc2ccco2)C(=O)c2ccccc2F)cc1`, the Potency entry in assay [4], in assay [5] and in assay [2] was “inactive” in each case.
`COC(=O)C1=C(C)N(Cc2ccco2)C(=O)N[C@H]1c1cccc(C(F)(F)F)c1`: the Potency result in assay [1] and in assay [3] was “inactive” in each case.
In the case of `CCc1ccc(N=C2NC(=O)/C(=C/c3ccc(OCC(=O)O)c(OC)c3)S2)cc1`, the Potency result in assay [4], in assay [5] and in assay [2] was “inactive” throughout.
Turning to `O=C(Nc1cc(S(=O)(=O)N2CCCCC2)ccc1O)c1ccccc1NS(=O)(=O)c1ccc(F)c(F)c1`, the Potency in assay [4] was 282 nM (active). Moreover, the Potency entry in assay [5] was “inactive”. Also, the activity change, negative = inhibition in assay [2] is -23% [at 30.8 µM].
